Source: PubChem BioAssay (Tox21)
Inconclusive results are not listed. The source made the active and inactive calls. Unless noted, calls come from the whole dose curve.

Assays:
[1] = target: Thyrotropin receptor (Homo sapiens) (UniProt P16473); assay: qHTS assay to identify small molecule agonists of the thyroid stimulating hormone receptor (TSHR) signaling pathway (AID 1224843); note: nearly all actives have a fitted effect of over 45% in size
Method in brief: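 Agonist activity read as cAMP rise via d2/cryptate HTRF competition, 1 h room-temperature detection, in HEK293 cells expressing TSHR. Fifteen-point titrations, each run in triplicate, with a 30 min room-temperature incubation beforehand.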

[2] = qHTS assay to identify small molecule agonists of the hypoxia (HIF-1) signaling pathway - cell viability counter screen (AID 1224844); note: nearly all actives have a fitted effect of over 50% in size
Method in brief: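 Cytotoxicity measured by CellTiter-Glo ATP luminescence in the wells also read for beta-lactamase signal. Cells were HRE-bla ME-180 (2,000/well, 0.5% dialyzed FBS), exposed to compounds for 17 h at 37C.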

[3] = qHTS assay to identify small molecule agonists of H2AX (AID 1224845; active = well fitted activation curve with a large enough effect in the signal ratio in the repeat runs, not every such curve was filed as active; the % refers to the signal ratio)
Method in brief: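 Phospho-H2AX Ser139 measured by HTRF (ex 320 nm; em 665 and 620 nm) after 24 hr antibody incubation. Compounds, 15 concentrations, 0.76% DMSO, were applied to CHO-K1 cells for 3hr at 37C before lysis.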

[4] = qHTS assay to identify small molecule agonists of H2AX - cell viability counter screen (AID 1224847); note: top concentration of the series differs between compounds; nearly all actives have a fitted effect of over 30% in size
Method in brief: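 Quantitative HTS viability measurement: CHO-K1 wild-type cells in serum (10% FBS) medium, short 3 hr drug exposure at 37C with 0.76% DMSO, CellTiter-Glo luminescent detection.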

[5] = qHTS RealTime-Glo MT Cell Viability Assay in HepG2 cells - 24 hour (AID 1224867; active = well fitted curve in the direction sought with a large enough effect in the repeat runs; an effect the other way counts as inactive or inconclusive; note: nearly all actives have a fitted effect of over 50% in size)
Method in brief: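 Luminescence read-out: viable HepG2 cells reduce a prosubstrate to a NanoLuc substrate, giving a signal proportional to live cell number. Reads taken at 0, 8, 16, 24, 32 and 40 h of compound exposure at 37 C.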

[6] = qHTS RealTime-Glo MT Cell Viability Assay in HEK293 cells - 32 hour (AID 1224868; active = well fitted curve in the direction sought with a large enough effect in the repeat runs; an effect the other way counts as inactive or inconclusive; note: top concentration of the series differs between compounds; nearly all actives have a fitted effect of over 50% in size)
Method in brief: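 Nonlytic real-time viability readout: viable cells convert prosubstrate to NanoLuc substrate, giving luminescence proportional to live cell number. HEK293, 600 cells/well, compound added after 5 h, continuous culture at 37 C.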

[7] = A CellTox Green Cytotoxicity Assay to monitor cytotoxicity in HEK293 cells - 0 hour (AID 1224869; active = well fitted curve in the direction sought with a large enough effect in the repeat runs; an effect the other way counts as inactive or inconclusive; note: nearly all actives have a fitted effect of over 50% in size)
Method in brief: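 Fluorescence from a DNA-binding dye excluded by viable cells was measured repeatedly in the same HEK293 wells (600 cells/well) during continuous compound exposure at 37 C. Each assay gives one read point: 0, 8, 16, 24, 32 or 40 h.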

[8] = qHTS assay to identify small molecule antagonists of the estrogen related receptor (ERR) signaling pathway from Tox21 library (AID 1224848; active = well fitted curve in the direction sought with a large enough effect in the repeat runs; an effect the other way counts as inactive or inconclusive; note: nearly all actives have a fitted effect of over 50% in size)
Method in brief: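 Luciferase luminescence (ONE-Glo, 30 min room temperature) was the read-out. Cells of the NTP-supplied ERR line, 2,000 per well, were given 6 h at 37 C before compound addition in DMSO and 18 h exposure at 37 C.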

[9] = qHTS assay to identify small molecule agonists of the estrogen related receptor (ERR) signaling pathway from Tox21 library (AID 1224849); settings: ERR reporter cell line, ONE-Glo luciferase, 18 h; at 92.4 µM (top of the series) unless noted; note: nearly all actives have a fitted effect of over 15% in size
Method in brief: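 Luminescent agonist read-out (One-Glo, 30-minute room-temperature incubation) following 18-hour compound treatment at 37 C of the ERR cell line, which had been plated 6 hours before dosing.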

[10] = qHTS assay to identify small molecule agonists of the hypoxia (HIF-1) signaling pathway (AID 1224846; active = well fitted activation curve with a large enough effect in the signal ratio in the repeat runs, not every such curve was filed as active; the % refers to the signal ratio)
Method in brief: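 Compounds added to ME-180 cells carrying hypoxia-response-element beta-lactamase reporter (0.5% dialyzed FBS, 5 h preplating), 17 h at 37C; agonist activity detected by CCF4-AM B/G FRET read-out.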
% is set by controls: 0 for no effect and ±100 for the full control effect.

Thyrotropin receptor (Homo sapiens), sequence (P16473 whole entry, looked up): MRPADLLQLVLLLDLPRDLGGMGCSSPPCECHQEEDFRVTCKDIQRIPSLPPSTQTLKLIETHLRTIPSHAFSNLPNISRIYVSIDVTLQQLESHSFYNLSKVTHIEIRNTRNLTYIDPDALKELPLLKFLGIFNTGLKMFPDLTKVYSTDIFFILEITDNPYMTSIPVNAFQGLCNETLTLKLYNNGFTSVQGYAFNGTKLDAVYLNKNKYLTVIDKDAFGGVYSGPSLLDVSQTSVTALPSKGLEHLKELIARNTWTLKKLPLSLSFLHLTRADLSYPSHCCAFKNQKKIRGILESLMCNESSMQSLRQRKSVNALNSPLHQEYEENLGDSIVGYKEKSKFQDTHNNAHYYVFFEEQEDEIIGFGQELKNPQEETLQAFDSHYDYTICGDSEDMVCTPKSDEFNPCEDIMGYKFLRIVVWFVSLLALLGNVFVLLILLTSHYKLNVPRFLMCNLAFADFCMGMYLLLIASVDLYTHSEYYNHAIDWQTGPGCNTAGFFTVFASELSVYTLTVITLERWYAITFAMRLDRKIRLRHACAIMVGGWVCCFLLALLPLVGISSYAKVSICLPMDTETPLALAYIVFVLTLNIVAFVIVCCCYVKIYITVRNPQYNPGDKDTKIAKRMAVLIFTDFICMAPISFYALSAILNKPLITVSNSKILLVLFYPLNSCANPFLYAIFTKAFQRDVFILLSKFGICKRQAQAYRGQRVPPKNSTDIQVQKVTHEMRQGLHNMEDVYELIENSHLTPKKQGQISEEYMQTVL

CCOC(=O)c1ncn2c1CN(C)C(=O)c1cc(F)ccc1-2
inactive: Potency [1] | outcome [2] | outcome [3] | Potency [4] | outcome [5] | Potency [6] | outcome [7]

COc1ccc2c(c1OC)C(=O)O[C@@H]2[C@H]1c2c(cc3c(c2OC)OCO3)CCN1C
inactive: Potency [1] | outcome [2] | outcome [3] | Potency [4] | Potency [8] | activity change, positive = activation [9] -16% [at 42.5 µM] | outcome [5] | outcome [7]

CC(C)NCC(O)COc1ccc(COCCOC(C)C)cc1 (stereo unspecified)
inactive: Potency [1] | outcome [2] | outcome [3] | Potency [4] | outcome [5] | Potency [6] | outcome [7]

CCC(C)NC(N)=O (stereo unspecified)
inactive: Potency [1] | outcome [2] | outcome [3] | Potency [4] | outcome [5] | Potency [6] | outcome [7]

O=C(OCC(COC(=O)c1cccnc1)(COC(=O)c1cccnc1)COC(=O)c1cccnc1)c1cccnc1
inactive: Potency [1] | outcome [2] | outcome [3] | Potency [4] | outcome [5] | Potency [6] | outcome [7]

C[Si](C)(C)C
inactive: Potency [1] | outcome [2] | outcome [10] | Potency [4] | Potency [8] | activity change, positive = activation [9] -1.98% | outcome [5] | Potency [6] | outcome [7]

Cc1ccc2c(c1)OCC(=O)CO2
inactive: Potency [1] | outcome [2] | outcome [3] | Potency [4] | Potency [8] | outcome [5] | Potency [6] | outcome [7]

CCCCCCCCC1CCC(=O)O1 (stereo unspecified)
inactive: Potency [1] | outcome [2] | outcome [3] | Potency [4] | Potency [8] | outcome [5] | Potency [6] | outcome [7]

CC(C)NCC(O)COc1cccc2[nH]ccc12 (stereo unspecified)
inactive: Potency [1] | outcome [2] | outcome [3] | Potency [4] | outcome [5] | Potency [6] | outcome [7]

Cc1cccc(OCC(O)CNC(C)(C)C)c1C (stereo unspecified)
inactive: Potency [1] | outcome [2] | outcome [3] | Potency [4] | outcome [5] | Potency [6] | outcome [7]

Cc1ccccc1C(=O)Nc1ccc(C(=O)N2CCCC(N(C)C)c3ccccc32)cc1 (stereo unspecified)
inactive: Potency [1] | outcome [2] | outcome [3] | Potency [4] | outcome [5] | outcome [7]

Cc1cccc(C)c1NC(=O)c1ccccc1C(=O)O
inactive: Potency [1] | outcome [2] | outcome [10] | Potency [4] | Potency [8] | activity change, positive = activation [9] 2.58% [at 42.5 µM] | outcome [5] | Potency [6] | outcome [7]

CCCC(=O)C(C)=O
inactive: Potency [1] | outcome [2] | outcome [3] | Potency [8] | activity change, positive = activation [9] 7.37% | outcome [5] | Potency [6] | outcome [7]

CC1=C(C(=O)O)N2C(=O)[C@@H](NC(=O)[C@H](N)c3ccc(O)cc3)[C@H]2SC1
inactive: Potency [1] | outcome [2] | outcome [3] | Potency [4] | outcome [5] | Potency [6] | outcome [7]

CC(C)CCCC(C)(C)O
inactive: Potency [1] | outcome [2] | outcome [3] | Potency [4] | outcome [5] | Potency [6] | outcome [7]

O=C(O)Cc1cn(-c2ccccc2)nc1-c1ccc(Cl)cc1
inactive: Potency [1] | outcome [2] | outcome [3] | Potency [4] | outcome [5] | Potency [6] | outcome [7]

CN1C(C)(C)CCCC1(C)C
inactive: Potency [1] | outcome [2] | outcome [3] | Potency [4] | outcome [5] | Potency [6] | outcome [7]

CC(C)CC(=O)O
inactive: Potency [1] | outcome [2] | outcome [10] | Potency [4] | Potency [8] | activity change, positive = activation [9] 4.14% | outcome [5] | Potency [6] | outcome [7]

Brc1ccc(-c2ccccc2)cc1
inactive: Potency [1] | outcome [2] | outcome [10] | Potency [4] | outcome [5] | Potency [6] | outcome [7]

Nc1nnc(-c2cccc(Cl)c2Cl)c(N)n1
inactive: Potency [1] | outcome [2] | outcome [3] | Potency [4] | outcome [7]

O=C(CCNNC(=O)c1ccncc1)NCc1ccccc1
inactive: Potency [1] | outcome [2] | outcome [3] | Potency [4] | outcome [5] | Potency [6] | outcome [7]

COc1cc2c(cc1OC)[C@@H]1CC(=O)[C@@H](CC(C)C)CN1CC2
inactive: Potency [1] | outcome [2] | outcome [3] | Potency [4] | outcome [5] | Potency [6] | outcome [7]

CCOCCOC(=O)/C=C/c1ccc(OC)cc1
inactive: Potency [1] | outcome [2] | outcome [3] | Potency [4] | outcome [5] | Potency [6] | outcome [7]

CC(C)N(c1ccccc1)C(C)C
inactive: Potency [1] | outcome [2] | outcome [3] | Potency [4] | outcome [5] | Potency [6] | outcome [7]

O=C1c2ccccc2C(=O)C1c1ccccc1
inactive: Potency [1] | outcome [2] | outcome [3] | Potency [4] | outcome [5] | Potency [6] | outcome [7]

O=C(NCCN1CCOCC1)c1ccc(Cl)cc1
inactive: Potency [1] | outcome [2] | outcome [10] | Potency [4] | Potency [8] | activity change, positive = activation [9] 9.75% [at 42.5 µM] | outcome [5] | Potency [6] | outcome [7]
